# High-throughput results: PubChem BioAssay, National Center for Advancing Translational Sciences (NCATS)
# Sampled rows, rich in hits. Any-hit rate of the full collection: about 2.4%.
# D2 PAM-1 = human D2 receptor positive allosteric modulation; P14416; DiscoveRx D2 beta-arrestin cells, luminescence, 90 min; 100% = 57 uM dopamine signal; potentiation, % (concentration not given with the values); 360,000 tested, 0.23% active; in the data active = potentiation above about 50%
# Target sequence (P14416 whole entry, looked up): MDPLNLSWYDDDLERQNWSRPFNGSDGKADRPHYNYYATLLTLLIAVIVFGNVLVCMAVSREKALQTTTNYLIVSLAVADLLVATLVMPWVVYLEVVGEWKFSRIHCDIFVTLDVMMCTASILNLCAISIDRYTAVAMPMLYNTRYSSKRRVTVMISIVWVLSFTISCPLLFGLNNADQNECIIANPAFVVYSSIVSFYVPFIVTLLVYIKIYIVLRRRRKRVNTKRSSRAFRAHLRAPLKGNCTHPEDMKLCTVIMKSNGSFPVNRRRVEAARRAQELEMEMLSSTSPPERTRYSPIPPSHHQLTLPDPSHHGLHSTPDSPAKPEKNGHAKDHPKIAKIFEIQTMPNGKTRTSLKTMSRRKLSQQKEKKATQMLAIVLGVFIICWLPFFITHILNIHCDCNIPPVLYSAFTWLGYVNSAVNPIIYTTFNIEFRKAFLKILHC
#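 D2 cells co-treated with compound plus 50 nM dopamine (EC20) for 90 min at 37 deg C to detect potentiation. Beta-arrestin recruitment was read as enzyme-fragment luminescence after 1 h at ambient temperature. Full response was set by 57 uM dopamine.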
# D2 antag = D2 dopamine receptor (human) antagonism. 340,000 tested, 2% active. HEK293 TREx D2 cells, calcium flux, dopamine EC80. inhibition, % at 10 µM. AID 485344; in the data active = inhibition above about 30%; inactive = below that, where a call was filed; note: 0% is about no effect
#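 Inhibition of EC80 dopamine-driven calcium flux, recorded kinetically, defines activity here; cells are a tetracycline-induced HEK293 T-REx line expressing force-coupled D2.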
# D2 PAM-2 = positively modulates the human D2 dopamine receptor allosterically. P14416. 340,000 tested, 0.34% active. potentiation, % at 10 µM. AID 485347. HEK293 T-REx D2, calcium flux, EC20 dopamine potentiation;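 active = potentiation over 3 SD above the plate norm, cut at about 30% in these data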; note: 0% is about no effect
#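 Primary screen. Calcium kinetics in induced HEK293 T-REx D2 cells: compound pre-addition 180 s, EC20 dopamine, 180 s more.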
# D2 ag-1 = activates the human D2 dopamine receptor; P14416; AID 624465; DiscoveRx PathHunter D2 beta-arrestin, luminescence, 90 min; 100% = 57 uM dopamine signal; 360,000 tested, 0.084% active; activation, % (no concentration beside the values); in the data active = activation above about 40%
#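 DiscoveRx PathHunter D2 beta-arrestin cells (2,100/well) attached overnight, then compound-stimulated 90 min at 37 C in HBSS/10 mM HEPES/0.1% Tween-20 buffer; beta-galactosidase complementation read by luminescence after 1 h at ambient temperature. Dopamine 57 uM final (EC100) as control.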
# D2 ag-2 = activates the human D2 dopamine receptor | HEK293 T-REx D2 cells, calcium flux agonist mode | 340,000 tested, 0.53% active | activation, % at 2 µM | AID 485358 | P14416;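 active = activation over 3 SD above normal in the single-dose calcium agonist read, cut at about 30% in these data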; note: 0% is about no effect
#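 Agonism is scored from calcium flux in a force-coupled, inducible HEK293 cell line expressing D2, read kinetically for 180 s after compound addition against dopamine controls.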
# The depositor's hits bear a star; u = inconclusive; x = no result shown.
SMILES,D2 PAM-1,D2 antag,D2 PAM-2,D2 ag-1,D2 ag-2
COC(=O)c1ccc([N+](=O)[O-])cc1N1C(=O)C2C3CCC(C3)C2C1=O (configuration not stated),7,53*,-1,u,0
Cc1ccc(COC(=O)c2cccc(S(=O)(=O)N3CCCCCC3)c2)cc1,-14,43*,12,0,1
Cc1ccc(C)c(NC(=O)N2CCN3CCCCC3C2)c1 (configuration not stated),x,x,-9,x,0
COc1ccc(OC)c(/C=N/NC(=O)CCc2n[nH]c(=O)[nH]c2=O)c1,-7,0,-2,0,-1
O=C(c1ccc(S(=O)(=O)c2ccccc2Cl)c([N+](=O)[O-])c1)N1CCN(Cc2ccccc2)CC1,78*,-7,7,u,9
C=CCOc1ccccc1CN1CCC(Cc2ccccc2)CC1,-15,31*,-12,-3,-1
CCc1ccc2occ(CC(=O)Nc3sc4c(c3C(=O)NCCOC)CCCC4)c2c1,x,x,-2,x,0
O=C(NC1CC1)C1CCN(C2CCN(C(=O)Cc3ccc(F)cc3)CC2)CC1,-2,34*,13,1,2
COc1ccccc1-c1noc(-c2ccc(NC3CCCC3)c([N+](=O)[O-])c2)n1,x,x,-4,x,4
O=C(CN1C(=O)S/C(=C\c2ccc(F)cc2)C1=O)NC1C=CS(=O)(=O)C1 (configuration not stated),-8,-12,0,-4,0
CCc1ccc2[nH]c(=O)c(CN(Cc3ccc(F)cc3)C(c3nnnn3CCN3CCOCC3)C(C)C)cc2c1 (configuration not stated),-19,-18,31*,-4,-6
Cc1ccc(-n2[nH]c(C)c(C=Nc3ccc(S(=O)(=O)Nc4nc(C)cc(C)n4)cc3)c2=O)c(C)c1,12,-5,6,-1,1
CCN1/C(=C/C(C)=O)Sc2ccc(OC)cc21,-7,x,x,-1,x
Cc1ccc(-c2csc(N/N=C/c3ccco3)n2)c(C)c1,56*,0,2,12,0
Cc1ccc(-n2nnnc2SCc2ccc(C(=O)O)cc2)cc1C,10,30*,-8,-1,1
CCOC(=O)c1cc(OC(=O)c2cccc(F)c2)n(-c2ccccc2)n1,x,x,-7,x,0
CCN1C(=O)C(Cc2nc3ccccc3c(=O)n2-c2cccc(C)c2)c2ccccc21 (configuration not stated),x,x,11,x,2
O=c1[nH]c(NCCCO)nc2c1C1(CCCC1)Cc1ccccc1-2,-19,17,-11,1,1
COc1ccc(NC(=O)Cc2c(C(=O)O)n(C)c3ccccc23)cc1OC,-1,2,32*,-5,0
COc1ccccc1OCCCn1c(=O)oc2ccccc21,-5,34*,-11,-10,0
N/C(=N\OC(=O)c1ccccc1Cl)c1cccnc1,96*,18,-5,14,1
CCC(=O)Nc1ccc(C(=O)n2nc(C)cc2C)cc1,1,-26,15,-3,1
CCOc1ccc(N2CC(C(=O)N3CCCc4ccccc43)CC2=O)cc1 (configuration not stated),2,56*,x,0,-3
COc1ccccc1N(CC(=O)NCc1ccco1)C(=O)CCC(=O)Nc1ccccn1,3,-7,32*,-1,-1
Cc1ccc(C)n1-c1nnc(N2CCCC(C(=O)NCc3cccc(F)c3)C2)s1 (configuration not stated),x,x,-6,x,0
SMILES,D2 PAM-1,D2 antag,D2 PAM-2,D2 ag-1,D2 ag-2
O=C(NCc1ccco1)c1cccc2c1C(=O)N(C1CCCCC1)C2,-14,-18,35*,-5,0
Cn1cc(CC(=O)NCCN2CCOCC2)c2ccccc21,-10,24,39*,0,0
COc1ccc(CC(=O)NNC(=O)c2cc(C)oc2C)cc1OC,-33,32*,-4,-6,1
CCC(=O)NCCSc1c[nH]c2ccccc12,-15,-11,6,-1,0
COc1cccc(-n2c(-c3ccco3)nc3c(cnn3-c3ccccc3C)c2=O)c1,x,x,x,x,1
CCn1c2ccccc2c2cc(CN3CCN(Cc4ccc(Br)cc4)CC3)ccc21,x,x,-3,x,0
CCCNC(=S)NC1CC2CCC(C1)N2Cc1ccccc1 (configuration not stated),-18,67*,-6,0,0
O=[N+]([O-])c1ccc(Cl)c(S(=O)(=O)Nc2ccc(-c3ccc(N4CCOCC4)nn3)cc2)c1,-3,-10,-9,0,0
Nc1nc(NCCc2ccccc2)nc(NCCO)c1[N+](=O)[O-],-6,1,34*,-1,0
CCN(c1ccccc1)S(=O)(=O)c1nnc(NC(=O)C(C)Oc2ccccc2)s1 (configuration not stated),x,x,2,x,0
COc1ccccc1NC(=O)/C(C#N)=C/c1c(C)nn(-c2ccc(F)cc2)c1Cl,-2,-4,-13,3,32*
CC1CCCN(CCCNC(=O)c2cn(C)c3ccc(S(=O)(=O)N(C)C4CCCCC4)cc3c2=O)C1 (configuration not stated),-17,37*,-14,-1,0
CC1=C(C(=O)Nc2cccc(C)c2C)C2(CCCCC2)OC1=O,x,x,x,x,1
CC(=O)Nc1ccc(S(=O)(=O)N2CCC3(CC2)CC(=O)c2ccccc2O3)cc1,-9,-29,11,0,-1
CCOC(=O)Cc1ccc2sc(-c3ccccc3)nc2c1,-6,32*,5,2,-1
CC1(C)Oc2ccc(C(=O)NC3CCCC3)cc2N(CC(=O)NC2CCCCC2)C1=O,-19,52*,-21,-3,1
Cc1cccc(NC(=O)c2ccc(F)c(S(=O)(=O)NCc3ccco3)c2)c1,-6,33*,1,-1,-2
CCc1ccc2oc(=O)cc(CN3CCN(Cc4ccccc4)CC3)c2c1,-25,39*,-21,-4,0
CC1=Nn2c(nc3sc4c(c3c2=O)CCCC4)SC1,1,55*,5,-6,0
COc1cc(/C=N/NC(=O)CCN2CCCCC2)ccc1O,-10,-4,-5,3,1
COc1ccc(CCN(C)C2CCCN(C(=O)c3sccc3C)C2)cc1OC (configuration not stated),-15,57*,-26,-2,0
CN(C(=O)CCl)C1CCCc2ccccc21 (configuration not stated),-15,-12,34*,-4,0
Cc1ccc2oc(=O)c3cc(C(=O)NCCCN4CCCC(C)C4)sc3c2c1 (configuration not stated),-32,43*,-18,-2,0
CC(C)c1ccc(NC(=S)NC2CCN(Cc3ccccc3)CC2)cc1,-41,52*,-20,-2,1
O=[N+]([O-])c1ccc(-c2ccc(C=Nc3cccc4ccccc34)o2)cc1,14,-4,4,0,-1
CCOc1ccc2nc(N3CCCC(C(=O)NCCc4ccc(OC)cc4OC)C3)sc2c1 (configuration not stated),x,x,-5,x,1
CCCC(=O)Nc1ccc(N2CCCCC2)cc1,-3,6,-9,-3,-1
